High-throughput results (PubChem BioAssay)
CIT2-GFP yeast: alters CIT2-GFP fluorescence in TOR pathway yeast screen. AID 2029. S. cerevisiae CIT2-GFP strain, flow cytometry, 3 h; 100 means same as DMSO wells. GFP response vs DMSO, % at 10 µM. 320,000 tested, 0.065% active;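 active means GFP response relative to DMSO above a set limit, near the screen mean plus 3 SD, cut at about 150% in these data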;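 further: ratio of well median GFP fluorescence to mean of DMSO wells on the plate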
LAP4-GFP MLPCN: alters LAP4-GFP fluorescence in TOR pathway yeast screen. 320,000 tested, 0.34% active. GFP response vs DMSO, % at 10 µM. S. cerevisiae LAP4-GFP multiplex, flow cytometry GFP, 3 h; median GFP as percent of DMSO wells;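 active means GFP response vs DMSO above a set limit, about the screen mean plus 3 SD, cut at about 150% in these data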
MEP2 TOR yeast: modulators of TOR pathway MEP2-GFP in S. cerevisiae; 330,000 tested, 0.51% active; S. cerevisiae MEP2-GFP strain, flow cytometry GFP, 3 h; 100% = DMSO control level; AID 2016; GFP response vs DMSO, % at 10 µM;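 active means GFP response versus DMSO above a set limit, roughly screen mean plus 3 SD, cut at about 180% in these data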;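 further: median GFP fluorescence of the barcode-gated MEP2-GFP cells per well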
AGP1-GFP MLPCN: alters AGP1-GFP fluorescence in TOR pathway yeast screen | S. cerevisiae AGP1-GFP multiplex flow cytometry, 3 h; GFP as percent of DMSO wells | GFP response vs DMSO, % at 10 µM | 320,000 tested, 0.02% active;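 active means GFP response relative to DMSO above a set limit, near screen average plus 3 SD, cut at about 150% in these data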;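 further: median GFP channel fluorescence of the gated AGP1 strain per well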
RPL19A-GFP yeast: modulators of TOR pathway RPL19A-GFP in S. cerevisiae | S. cerevisiae RPL19A-GFP strain, flow cytometry, 3 h; hits give low values | percent response vs DMSO, % at 10 µM | 330,000 tested, 0.3% active | AID 2025;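 active means percent response vs DMSO below 50%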;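 further: median channel GFP fluorescence of the barcoded RPL19A-GFP strain; ratio of sample median GFP to plate DMSO average so 100% = DMSO; lower means less RPL19A-GFP as with rapamycin TOR inhibition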
LAP4 cherry2: reconfirmed LAP4-GFP TOR pathway modulator in yeast | shares compounds with LAP4-GFP MLPCN | S. cerevisiae LAP4-GFP strain, flow cytometry GFP, 3 h | GFP response vs DMSO, % at 10 µM | 590 tested, 20% active | AID 2621;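 active means GFP signal as percent of the solvent control above about 150%, meaning raised reporter expression, limit read from the data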;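 further: ratio of well median GFP fluorescence to plate DMSO mean so 100% = DMSO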
MEP2-GFP pick2: second confirmation of modulators of TOR reporter MEP2-GFP in yeast. 590 tested, 10% active. shares compounds with LAP4-GFP MLPCN. GFP response vs DMSO, % at 10 µM. S. cerevisiae MEP2-GFP strain, flow cytometry GFP, 3 h;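 active means GFP signal above 150% of the solvent control wells, that is a rise of more than half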;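 further: median channel GFP fluorescence of all gated yeast cells per well; ratio of median GFP to plate DMSO average so 100% = DMSO level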
RPL19A GFP CP2: reconfirmed modulator of RPL19A-GFP TOR reporter in yeast; shares compounds with LAP4-GFP MLPCN; S. cerevisiae RPL19A-GFP strain, flow cytometry GFP, 3 h; hits give low values; 100% means same as DMSO wells; GFP response vs DMSO, % at 10 µM; 590 tested, 3% active;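 active means under 65% GFP response relative to DMSO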;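 further: median GFP channel fluorescence per well over the all cells gate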
CIT2-GFP pick2: reconfirmed modulator of CIT2-GFP TOR reporter in yeast; shares compounds with LAP4-GFP MLPCN; S. cerevisiae CIT2-GFP strain, flow cytometry GFP, 3 h; DMSO control wells read 100%; GFP response vs DMSO, % at 10 µM; 590 tested, 8% active; AID 2624;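 active means GFP response vs DMSO above about 150%, limit read from the data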;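 further: median green fluorescence per well over all gated yeast cells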
AGP1 GFP CP2: second confirmation of modulators of TOR reporter AGP1-GFP in yeast | shares compounds with LAP4-GFP MLPCN | S. cerevisiae AGP1-GFP strain, flow cytometry GFP, 3 h | percent response vs DMSO, % at 10 µM | 590 tested, under 10 active | AID 2643;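 active means over 150 percent of DMSO response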;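 further: median GFP channel fluorescence over all cells without mother daughter split; sample median GFP divided by mean DMSO control so 100% equals DMSO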
Yeast autofluor: yeast s288c autofluorescence artifact, counter-screen. shares compounds with LAP4-GFP MLPCN. S. cerevisiae s288c, 520 nm autofluorescence, flow cytometry, 3 h; hits give high values; zero means same as solvent-only cells. fluorescence change (kMESF span) at 33 µM. 610 tested, under 10 active. AID 2757;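 active means fluorescence span over the dose series, or activity score, above about 33, limit read from the data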
s288c autofl DR: yeast s288c autofluorescence artifact in dose response; S. cerevisiae s288c parental, compound autofluorescence, flow cytometry, 3 h; fluorescence change (span) at 33 µM; AID 488829; 110 tested, under 10 active; shares compounds with LAP4-GFP MLPCN;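 active means fluorescence change span, or the activity score built from it, above 25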
TORC1 bypass gr: stops wildtype yeast growth while TORC1 bypass cells still grow | AID 504456 | shares compounds with LAP4-GFP MLPCN | 120 tested, under 10 active | S. cerevisiae BY4741 spot growth rating, 48-72 h; hits give low values | growth rating (0-3) at 30 µM;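 active means growth rating at most 1 for wild type yeast while the TORC1 bypass strain still grows fully, rated 3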
An asterisk follows results filed as active. The list is not random: actives were taken first. Their share in the collection is about 0.92%.

COc1ccc(S(=O)(=O)N2CCC(C(=O)Nc3nccs3)CC2)cc1 was read as CIT2-GFP yeast 122.2, LAP4-GFP MLPCN 101.7, MEP2 TOR yeast 102.2, AGP1-GFP MLPCN 104.9 and RPL19A-GFP yeast 97.0.
Screening CCOC(=O)c1c(C)oc2c1c(C(c1cccnc1)N1CCOCC1)c(O)c1ccccc12 (stereo unspecified) returned CIT2-GFP yeast 72.4, LAP4-GFP MLPCN 159.9*, MEP2 TOR yeast 85.4, AGP1-GFP MLPCN 76.8, RPL19A-GFP yeast 80.4, Yeast autofluor 2.14, s288c autofl DR 1.14 and TORC1 bypass gr 3.
CC(c1ccccc1F)n1cc(C(=O)NCCCc2nc3ccccc3[nH]2)nn1 (stereo unspecified) was read as CIT2-GFP yeast 104.2, LAP4-GFP MLPCN 98.5, MEP2 TOR yeast 101.7, AGP1-GFP MLPCN 102.2 and RPL19A-GFP yeast 105.8.
COc1cc(C=C2C(=O)c3ccccc3C2=O)cc(OC)c1OC was read as CIT2-GFP yeast 88.6, LAP4-GFP MLPCN 121.0, MEP2 TOR yeast 89.8, AGP1-GFP MLPCN 88.8, RPL19A-GFP yeast 99.7, LAP4 cherry2 105.2, MEP2-GFP pick2 103.1, RPL19A GFP CP2 93.3, CIT2-GFP pick2 96.0, AGP1 GFP CP2 103.4 and Yeast autofluor 0.2.
Screening Cc1ccc(N(C(=O)CCC(=O)Nc2ccccn2)C(C(=O)NC(C)C)c2ccc(F)cc2)cc1 (stereo unspecified) returned CIT2-GFP yeast 93.5, LAP4-GFP MLPCN 88.9, MEP2 TOR yeast 105.1, AGP1-GFP MLPCN 95.8 and RPL19A-GFP yeast 102.4.
`COc1ccc(C(=O)NCCN2CCOCC2)cc1S(=O)(=O)Nc1ccc(C)cc1` gave CIT2-GFP yeast 101.3, LAP4-GFP MLPCN 96.2, MEP2 TOR yeast 105.7, AGP1-GFP MLPCN 109.3 and RPL19A-GFP yeast 106.4.
Screening COc1ccc(C)cc1NC(=O)C1COc2ccccc2O1 (stereo unspecified) returned CIT2-GFP yeast 91.8, LAP4-GFP MLPCN 90.7, MEP2 TOR yeast 98.2, AGP1-GFP MLPCN 94.5 and RPL19A-GFP yeast 101.6.
For O=C1CC(c2ccccc2)=NN1c1nc(-c2ccccc2)cs1 the results were CIT2-GFP yeast 61.7, LAP4-GFP MLPCN 78.9, MEP2 TOR yeast 100.3, AGP1-GFP MLPCN 39.7, RPL19A-GFP yeast 63.2, LAP4 cherry2 149.3, MEP2-GFP pick2 213.1*, RPL19A GFP CP2 81.1, CIT2-GFP pick2 144.6, AGP1 GFP CP2 76.5 and Yeast autofluor 2.23.
Screening CCSc1ccc(-c2nn(-c3ccccc3)cc2/C=C(/C#N)C(=O)NCCCOC)cc1 returned CIT2-GFP yeast 186.1*, LAP4-GFP MLPCN 185.8*, MEP2 TOR yeast 524.9*, AGP1-GFP MLPCN 82.8, RPL19A-GFP yeast 105.4, LAP4 cherry2 96.2, MEP2-GFP pick2 96.1, RPL19A GFP CP2 100.8, CIT2-GFP pick2 114.0 and AGP1 GFP CP2 97.4.
`N#Cc1cc([N+](=O)[O-])c(-n2nnc3ccccc32)c([N+](=O)[O-])c1` gave CIT2-GFP yeast 84.6, LAP4-GFP MLPCN 206.1*, MEP2 TOR yeast 93.5, AGP1-GFP MLPCN 93.2, RPL19A-GFP yeast 87.2 and Yeast autofluor -0.2.
For CN1CCN(C(=O)c2cc(COc3c(F)cccc3F)on2)CC1c1ccccc1 (stereo unspecified) the results were CIT2-GFP yeast 86.7, LAP4-GFP MLPCN 157.9*, MEP2 TOR yeast 101.4, AGP1-GFP MLPCN 119.5, RPL19A-GFP yeast 95.9, LAP4 cherry2 141.3, MEP2-GFP pick2 163.1*, RPL19A GFP CP2 109.5, CIT2-GFP pick2 115.3, AGP1 GFP CP2 110.2, Yeast autofluor 1.72, s288c autofl DR 0.87 and TORC1 bypass gr 0.
Cc1nn(C)c(C(=O)Sc2ccccc2)c1[N+](=O)[O-] was read as CIT2-GFP yeast 96.5, LAP4-GFP MLPCN 129.1, MEP2 TOR yeast 99.1, AGP1-GFP MLPCN 109.7 and RPL19A-GFP yeast 101.2.
For O=c1cc(C(F)(F)F)[nH]c2ccc(OC(F)(F)F)cc12 the results were CIT2-GFP yeast 92.0, LAP4-GFP MLPCN 96.5, MEP2 TOR yeast 164.2, AGP1-GFP MLPCN 77.3, RPL19A-GFP yeast 64.8, LAP4 cherry2 97.1, MEP2-GFP pick2 103.2, RPL19A GFP CP2 103.0, CIT2-GFP pick2 104.0 and AGP1 GFP CP2 102.3.
Screening Cc1cc(C)n(-c2nc3ccccc3c(=O)n2OCC#N)n1 returned CIT2-GFP yeast 99.1, LAP4-GFP MLPCN 95.3, MEP2 TOR yeast 106.1, AGP1-GFP MLPCN 101.5 and RPL19A-GFP yeast 107.4.
`CC1=NN(c2nc3ccccc3[nH]2)C(=O)C1Cc1ccccc1` (stereo unspecified) gave CIT2-GFP yeast 69.1, LAP4-GFP MLPCN 86.5, MEP2 TOR yeast 96.9, AGP1-GFP MLPCN 56.6, RPL19A-GFP yeast 58.0, LAP4 cherry2 123.1, MEP2-GFP pick2 141.4, RPL19A GFP CP2 75.8, CIT2-GFP pick2 84.8 and AGP1 GFP CP2 74.7.
For Cc1cc(-c2ccco2)c(C#N)c2nc3ccccc3n12 the results were CIT2-GFP yeast 50.9, LAP4-GFP MLPCN 115.9, MEP2 TOR yeast 103.7, AGP1-GFP MLPCN 56.1, RPL19A-GFP yeast 58.6, LAP4 cherry2 117.2, MEP2-GFP pick2 136.2, RPL19A GFP CP2 66.3, CIT2-GFP pick2 126.5 and AGP1 GFP CP2 72.6.
Screening CC(C)Oc1ccc(C(=O)NCc2cccs2)cc1 returned CIT2-GFP yeast 85.7, LAP4-GFP MLPCN 168.6*, MEP2 TOR yeast 92.7, AGP1-GFP MLPCN 104.4, RPL19A-GFP yeast 79.0, LAP4 cherry2 101.9, MEP2-GFP pick2 98.2, RPL19A GFP CP2 100.4, CIT2-GFP pick2 92.7 and AGP1 GFP CP2 97.9.
